The results in this text go back to publication PMC7862700, “An all-to-all approach to the identification of sequence-specific readers for epigenetic DNA modifications on cytosine”.

Common to all, as to test: DAPPL (digital affinity profiling via proximity ligation, sequencing); 10 mM Tris-HCl pH 7.5, 50 mM NaCl, 1 mM DTT, 4% glycerol, room temperature, 30 min; GST-TFs on glutathione beads, 16-mer random dsDNA library, 0.1% formaldehyde crosslink after washing; high values mean tight binding
What all share (details): protein: recombinant; tags: N-terminal GST; dsDNA, one strand shown

For test [1], the target named is T1, GABPA (Homo sapiens, UniProt Q06546 1-454).
T1 sequence: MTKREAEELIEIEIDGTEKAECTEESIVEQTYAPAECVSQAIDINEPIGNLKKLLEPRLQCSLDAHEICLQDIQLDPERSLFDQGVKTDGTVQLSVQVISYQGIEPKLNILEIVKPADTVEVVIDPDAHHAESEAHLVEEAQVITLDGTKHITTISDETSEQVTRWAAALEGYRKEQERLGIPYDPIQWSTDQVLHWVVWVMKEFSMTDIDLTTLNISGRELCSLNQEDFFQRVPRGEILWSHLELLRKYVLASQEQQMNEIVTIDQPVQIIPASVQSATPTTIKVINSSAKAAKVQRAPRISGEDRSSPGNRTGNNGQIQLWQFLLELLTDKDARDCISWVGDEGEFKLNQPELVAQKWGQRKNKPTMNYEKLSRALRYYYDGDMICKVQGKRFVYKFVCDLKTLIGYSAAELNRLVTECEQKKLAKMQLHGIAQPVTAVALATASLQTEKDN
The essentials: (§1)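 Beads coated with glutathione captured GST-fused human transcription factors that had been expressed in yeast, and the factors were then given DNA barcodes and pooled with a tag-only sample. The pools were incubated with 200 nmole of a random double-stranded 16-mer DNA library in Tris/NaCl/DTT/glycerol buffer for 30 min at room temperature, washed, crosslinked with 0.1% formaldehyde and proximity-ligated with BsaI/T4 ligase at 37 °C for 1 h. PCR amplification and Illumina NextSeq500 sequencing came last. Binding signal is each hexamer's read frequency for a factor divided by its frequency for the tag-only sample.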

The target in test [2] is ELF1 (Homo sapiens, UniProt P32519 1-619). The essentials: as §1
In test [3] the target is T2, EHF (Homo sapiens, UniProt Q9NZC4 1-300).
T2 sequence: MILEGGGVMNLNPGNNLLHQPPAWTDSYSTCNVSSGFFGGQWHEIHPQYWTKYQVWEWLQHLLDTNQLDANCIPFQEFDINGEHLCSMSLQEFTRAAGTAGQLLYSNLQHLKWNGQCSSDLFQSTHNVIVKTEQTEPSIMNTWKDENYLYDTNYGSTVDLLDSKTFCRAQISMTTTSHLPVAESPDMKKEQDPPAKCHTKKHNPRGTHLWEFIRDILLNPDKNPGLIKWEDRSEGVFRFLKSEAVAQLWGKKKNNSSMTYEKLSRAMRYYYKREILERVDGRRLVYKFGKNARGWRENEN
In short, it runs like this:
as §1

For test [4], the target named is T3, FEV (Homo sapiens, UniProt Q99581 1-238).
T3 sequence: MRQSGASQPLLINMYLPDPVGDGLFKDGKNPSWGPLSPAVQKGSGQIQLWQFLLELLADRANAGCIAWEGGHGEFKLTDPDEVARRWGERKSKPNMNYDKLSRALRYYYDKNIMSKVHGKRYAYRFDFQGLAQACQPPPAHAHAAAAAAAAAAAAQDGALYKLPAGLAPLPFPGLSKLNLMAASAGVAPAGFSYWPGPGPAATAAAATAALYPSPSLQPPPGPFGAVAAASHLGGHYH
In short, it runs like this:
as §1

The target of test [5] is ETV5 (Homo sapiens, UniProt P41161 1-510). In short, it runs like this:
as §1

The target in test [6] is T4, ELK4 (Homo sapiens, UniProt P28324-2 1-405).
T4 sequence: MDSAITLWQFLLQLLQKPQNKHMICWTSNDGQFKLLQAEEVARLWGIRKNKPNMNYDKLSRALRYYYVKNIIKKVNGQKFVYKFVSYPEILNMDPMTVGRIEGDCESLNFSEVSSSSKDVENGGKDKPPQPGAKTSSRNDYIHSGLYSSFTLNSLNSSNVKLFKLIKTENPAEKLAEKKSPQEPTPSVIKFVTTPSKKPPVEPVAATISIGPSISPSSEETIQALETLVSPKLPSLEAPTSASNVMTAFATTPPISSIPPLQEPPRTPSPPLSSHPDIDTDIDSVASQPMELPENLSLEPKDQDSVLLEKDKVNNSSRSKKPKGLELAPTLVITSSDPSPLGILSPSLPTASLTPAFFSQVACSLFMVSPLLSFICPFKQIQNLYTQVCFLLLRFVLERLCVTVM
The essentials: as §1

Test [7] has as its target ETV1 (Homo sapiens, UniProt P50549 1-477). The essentials:
as §1

For test [8], the target named is T5, SPDEF (Homo sapiens, UniProt O95238 1-335).
T5 sequence: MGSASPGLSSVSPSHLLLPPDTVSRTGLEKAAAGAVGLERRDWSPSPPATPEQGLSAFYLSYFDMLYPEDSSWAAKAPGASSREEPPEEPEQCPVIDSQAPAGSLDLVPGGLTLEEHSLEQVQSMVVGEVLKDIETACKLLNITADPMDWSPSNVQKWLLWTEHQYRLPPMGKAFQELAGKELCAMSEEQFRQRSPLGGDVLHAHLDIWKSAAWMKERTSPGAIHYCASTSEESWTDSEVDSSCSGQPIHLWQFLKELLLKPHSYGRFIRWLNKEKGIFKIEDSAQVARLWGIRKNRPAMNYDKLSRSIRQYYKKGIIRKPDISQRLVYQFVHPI
The essentials: as §1

Test [9] addresses T6, ETV7 (Homo sapiens, UniProt Q9Y603 1-341).
T6 sequence: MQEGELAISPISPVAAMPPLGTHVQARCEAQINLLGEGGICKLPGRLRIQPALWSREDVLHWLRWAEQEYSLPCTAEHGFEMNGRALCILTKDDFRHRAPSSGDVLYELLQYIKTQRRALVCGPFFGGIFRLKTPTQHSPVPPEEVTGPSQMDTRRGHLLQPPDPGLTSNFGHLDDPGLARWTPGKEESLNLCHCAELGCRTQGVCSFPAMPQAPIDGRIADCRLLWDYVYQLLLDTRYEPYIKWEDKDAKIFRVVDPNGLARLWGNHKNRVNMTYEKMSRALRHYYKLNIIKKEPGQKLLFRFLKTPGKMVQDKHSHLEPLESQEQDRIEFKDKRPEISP
In short, it runs like this: as §1

In test [10] the target is ETV6 (Homo sapiens, UniProt P41212 1-452). The essentials:
as §1

Test [11] addresses T7, ERG (Homo sapiens, UniProt P11308 1-479).
T7 sequence: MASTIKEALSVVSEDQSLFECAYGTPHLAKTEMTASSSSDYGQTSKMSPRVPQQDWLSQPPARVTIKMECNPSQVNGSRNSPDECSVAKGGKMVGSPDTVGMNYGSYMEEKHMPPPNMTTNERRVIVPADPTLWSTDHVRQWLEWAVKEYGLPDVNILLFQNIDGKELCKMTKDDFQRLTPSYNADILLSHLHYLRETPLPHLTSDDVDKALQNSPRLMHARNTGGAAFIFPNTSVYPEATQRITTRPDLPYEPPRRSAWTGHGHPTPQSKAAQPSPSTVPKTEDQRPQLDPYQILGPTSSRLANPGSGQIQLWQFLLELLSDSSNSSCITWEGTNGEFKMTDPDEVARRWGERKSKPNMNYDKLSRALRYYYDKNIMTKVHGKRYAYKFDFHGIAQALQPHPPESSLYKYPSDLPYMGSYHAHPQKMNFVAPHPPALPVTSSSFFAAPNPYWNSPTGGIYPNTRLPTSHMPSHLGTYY
The essentials: as §1

In test [12] the target is SPI1 (Homo sapiens, UniProt P17947 1-270). The essentials:
as §1

Test [13] has as its target T8, ERF (Homo sapiens, UniProt P50548 1-548).
T8 sequence: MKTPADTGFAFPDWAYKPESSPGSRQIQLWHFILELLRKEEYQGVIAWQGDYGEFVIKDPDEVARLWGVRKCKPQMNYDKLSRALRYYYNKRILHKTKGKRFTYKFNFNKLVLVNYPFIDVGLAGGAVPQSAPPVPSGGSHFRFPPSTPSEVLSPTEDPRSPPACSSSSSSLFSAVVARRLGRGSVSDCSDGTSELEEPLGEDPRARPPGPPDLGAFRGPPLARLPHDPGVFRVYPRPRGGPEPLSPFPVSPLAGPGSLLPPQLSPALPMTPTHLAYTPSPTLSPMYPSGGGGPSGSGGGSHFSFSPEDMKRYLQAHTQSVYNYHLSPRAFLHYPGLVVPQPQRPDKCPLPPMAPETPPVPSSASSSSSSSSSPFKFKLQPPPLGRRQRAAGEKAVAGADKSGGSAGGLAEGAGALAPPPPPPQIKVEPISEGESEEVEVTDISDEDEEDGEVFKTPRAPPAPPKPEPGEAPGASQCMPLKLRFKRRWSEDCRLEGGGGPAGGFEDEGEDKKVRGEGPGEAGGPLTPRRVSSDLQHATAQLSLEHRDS
In short, it runs like this:
as §1

In test [14] the target is T9, ETV3L (Homo sapiens, UniProt Q6ZN32 1-361).
T9 sequence: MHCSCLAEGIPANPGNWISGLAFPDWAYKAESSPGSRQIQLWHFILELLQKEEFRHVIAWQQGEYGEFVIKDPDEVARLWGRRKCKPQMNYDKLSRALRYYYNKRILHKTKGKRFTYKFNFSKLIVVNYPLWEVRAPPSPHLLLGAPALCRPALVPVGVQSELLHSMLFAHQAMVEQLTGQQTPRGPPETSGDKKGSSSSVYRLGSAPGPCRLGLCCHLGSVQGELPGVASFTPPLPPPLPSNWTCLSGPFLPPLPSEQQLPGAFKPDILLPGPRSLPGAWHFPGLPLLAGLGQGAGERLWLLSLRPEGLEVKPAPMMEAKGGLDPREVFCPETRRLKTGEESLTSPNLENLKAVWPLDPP
In short, it runs like this:
as §1

Test [15] deals with T10, ETS2 (Homo sapiens, UniProt P15036 1-469).
T10 sequence: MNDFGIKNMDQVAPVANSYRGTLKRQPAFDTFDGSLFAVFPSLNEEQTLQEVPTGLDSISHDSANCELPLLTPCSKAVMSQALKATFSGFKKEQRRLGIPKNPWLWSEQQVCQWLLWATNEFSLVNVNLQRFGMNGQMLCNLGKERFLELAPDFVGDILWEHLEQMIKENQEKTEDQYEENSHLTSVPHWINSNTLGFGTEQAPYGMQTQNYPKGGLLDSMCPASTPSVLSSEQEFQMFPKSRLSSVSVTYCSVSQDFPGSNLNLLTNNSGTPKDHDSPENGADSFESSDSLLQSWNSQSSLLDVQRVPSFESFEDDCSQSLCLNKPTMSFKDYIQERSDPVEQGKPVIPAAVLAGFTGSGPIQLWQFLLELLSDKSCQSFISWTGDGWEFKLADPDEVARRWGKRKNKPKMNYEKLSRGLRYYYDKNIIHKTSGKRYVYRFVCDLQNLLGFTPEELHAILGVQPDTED
The essentials:
as §1

Sequence of ETV6 (P41212 whole entry): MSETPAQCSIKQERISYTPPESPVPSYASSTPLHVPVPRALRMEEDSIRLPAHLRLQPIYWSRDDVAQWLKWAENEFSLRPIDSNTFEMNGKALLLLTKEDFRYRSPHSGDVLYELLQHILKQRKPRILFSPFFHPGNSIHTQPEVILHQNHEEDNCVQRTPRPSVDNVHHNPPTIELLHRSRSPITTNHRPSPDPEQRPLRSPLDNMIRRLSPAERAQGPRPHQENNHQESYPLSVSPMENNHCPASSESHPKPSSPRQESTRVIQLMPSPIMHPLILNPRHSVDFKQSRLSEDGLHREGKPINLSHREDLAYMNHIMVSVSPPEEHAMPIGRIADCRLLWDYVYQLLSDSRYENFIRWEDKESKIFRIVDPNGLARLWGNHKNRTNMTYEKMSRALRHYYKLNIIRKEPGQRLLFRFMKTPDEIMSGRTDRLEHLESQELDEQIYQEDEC
Sequence of ETV5 (P41161 whole entry): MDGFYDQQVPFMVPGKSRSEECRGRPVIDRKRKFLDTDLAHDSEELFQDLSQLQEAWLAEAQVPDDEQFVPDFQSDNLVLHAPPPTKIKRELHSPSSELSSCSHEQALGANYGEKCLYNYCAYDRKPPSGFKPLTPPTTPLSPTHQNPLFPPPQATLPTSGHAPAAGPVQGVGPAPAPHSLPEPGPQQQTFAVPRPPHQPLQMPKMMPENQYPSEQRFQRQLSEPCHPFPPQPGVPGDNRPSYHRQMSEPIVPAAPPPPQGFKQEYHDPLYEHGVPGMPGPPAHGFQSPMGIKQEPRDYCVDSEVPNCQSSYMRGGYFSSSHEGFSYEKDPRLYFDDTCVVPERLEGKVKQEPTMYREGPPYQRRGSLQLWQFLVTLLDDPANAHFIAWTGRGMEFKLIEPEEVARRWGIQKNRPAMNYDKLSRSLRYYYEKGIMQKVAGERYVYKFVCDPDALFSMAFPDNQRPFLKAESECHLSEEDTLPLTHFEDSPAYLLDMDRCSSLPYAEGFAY
Sequence of ETV1 (P50549 whole entry): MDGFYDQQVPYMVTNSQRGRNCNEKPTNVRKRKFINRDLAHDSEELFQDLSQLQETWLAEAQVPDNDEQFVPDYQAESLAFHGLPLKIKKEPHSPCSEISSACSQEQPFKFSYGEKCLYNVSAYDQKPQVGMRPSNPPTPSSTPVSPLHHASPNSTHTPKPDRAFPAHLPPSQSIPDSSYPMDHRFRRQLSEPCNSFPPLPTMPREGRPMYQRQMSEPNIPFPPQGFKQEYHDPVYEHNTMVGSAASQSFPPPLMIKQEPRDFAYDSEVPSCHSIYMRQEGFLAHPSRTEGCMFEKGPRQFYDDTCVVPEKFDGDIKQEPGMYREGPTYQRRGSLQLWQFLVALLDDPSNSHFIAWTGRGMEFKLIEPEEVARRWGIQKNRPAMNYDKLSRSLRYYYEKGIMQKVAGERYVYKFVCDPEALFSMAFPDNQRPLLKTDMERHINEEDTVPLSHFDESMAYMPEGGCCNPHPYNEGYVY
Sequence of ELF1 (P32519 whole entry): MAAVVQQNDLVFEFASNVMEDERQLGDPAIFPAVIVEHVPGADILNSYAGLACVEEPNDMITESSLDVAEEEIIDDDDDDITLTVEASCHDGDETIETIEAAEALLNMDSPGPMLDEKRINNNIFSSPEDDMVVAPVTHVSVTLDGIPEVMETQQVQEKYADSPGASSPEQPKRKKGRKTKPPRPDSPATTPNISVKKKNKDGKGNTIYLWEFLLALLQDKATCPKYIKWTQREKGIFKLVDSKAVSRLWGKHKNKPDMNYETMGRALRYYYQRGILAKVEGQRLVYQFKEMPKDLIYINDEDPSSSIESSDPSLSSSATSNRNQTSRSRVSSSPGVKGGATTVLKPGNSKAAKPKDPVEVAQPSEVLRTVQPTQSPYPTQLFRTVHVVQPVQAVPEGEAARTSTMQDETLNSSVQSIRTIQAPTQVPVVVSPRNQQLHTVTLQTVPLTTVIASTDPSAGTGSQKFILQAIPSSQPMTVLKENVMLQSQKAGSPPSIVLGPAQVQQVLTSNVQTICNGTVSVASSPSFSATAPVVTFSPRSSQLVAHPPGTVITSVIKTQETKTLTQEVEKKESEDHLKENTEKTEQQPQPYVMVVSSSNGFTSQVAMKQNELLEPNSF

On to GGCTAA, for which the binding signal in test [1] is 1.01 fold enrichment (6-mer frequency, TF over GST control); in test [2], 1.04 fold enrichment (6-mer frequency, TF over GST control); in test [3], 1.01 fold enrichment (6-mer frequency, TF over GST control); in [4] it was 1.01 fold enrichment (6-mer frequency, TF over GST control); in test [5], 1.01 fold enrichment (6-mer frequency, TF over GST control); in test [6] it was 1.04 fold enrichment (6-mer frequency, TF over GST control). Besides, the binding signal is 1.03 fold enrichment (6-mer frequency, TF over GST control) in test [7]; 1 fold enrichment (6-mer frequency, TF over GST control) in test [8]; 1 fold enrichment (6-mer frequency, TF over GST control) in test [9]; 1.04 fold enrichment (6-mer frequency, TF over GST control) in test [10].
TCACGG: the binding signal is 1.02 fold enrichment (6-mer frequency, TF over GST control) in test [11]; 1.06 fold enrichment (6-mer frequency, TF over GST control) in test [2]; 1.08 fold enrichment (6-mer frequency, TF over GST control) in test [3]; 1.01 fold enrichment (6-mer frequency, TF over GST control) in test [12]; 1.04 fold enrichment (6-mer frequency, TF over GST control) in test [5]; 1.02 fold enrichment (6-mer frequency, TF over GST control) in test [6]. Also, the binding signal in test [7] was 1.09 fold enrichment (6-mer frequency, TF over GST control); in [13] it was 1.06 fold enrichment (6-mer frequency, TF over GST control); in [14], 1.02 fold enrichment (6-mer frequency, TF over GST control); in [15] it was 1.04 fold enrichment (6-mer frequency, TF over GST control); in [8] it was 1.1 fold enrichment (6-mer frequency, TF over GST control); in test [9] it was 1.04 fold enrichment (6-mer frequency, TF over GST control). In test [10], the binding signal was 1.05 fold enrichment (6-mer frequency, TF over GST control).
